The source of these data is PubChem BioAssay (Tox21).

Each structure is given as a SMILES string. Unmarked numbers belong to inactive results. Records with an inconclusive call do not appear. Entries that show only a call come without a potency. The source made the active and inactive calls. Calls come from the whole dose curve; as a rule, active = well fitted activation curve with a large enough effect in the repeat runs; inconclusive = weak or mixed curves; inactive = flat fitted curve, though single readings scatter. Non-standard residues stand in square brackets, D forms with d. Residues, ends and D or L forms follow the SMILES beside them. *: point of attachment. Sta = CC(C)C[C@H](N)[C@@H](O)CC(=O)O; Isovaleryl = CC(C)CC(=O)*

A short description of the first test: A CellTox Green Cytotoxicity Assay to monitor cytotoxicity in HEK293 cells - 32 hour (AID 1224881). Note: nearly all actives have a fitted effect of over 40% in size. The settings on record: CellTox Green fluorescence; series mostly up to 76.8 µM. Summed up: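 Homogeneous no-lysis format: HEK293 cell suspension mixed with CellTox Green reagent, seeded, incubated 5 h at 37 C/5% CO2, then dosed by pintool with compound in DMSO.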
Turning to `CCCC(=O)OC`, the Potency entry was “inactive”. Still for that read-out and setting: then `Cc1ccc2ccccc2n1`, with “inactive”; and `C=CCON/C(CCC)=C1\C(=O)CC(C)(C)C(C(=O)OC)=C1O`, with “inactive”; and `CC(C)(C)c1ccc(N)cc1`, with “inactive”. Take `CC/C=C\CCCCCCCCCCOC(C)=O`: the Potency entry was “inactive”. Take `C[C@@H]1CCC[C@H](C)N1CCCC(O)(c1ccccc1)c1ccccn1` (some centres undefined): the Potency entry was “inactive”. With `c1cc2ccc3ccc4ccc5cccc6c(c1)c2c3c4c56`, the cytotoxicity increase is -14.8% [at 2.72 µM]. On to `CC(C)(C)C(=O)CCc1ccc(Cl)cc1`, for which the Potency result was “inactive”. On the same count and under the same terms, then `CCCCCCCC(=O)N(C)C`, with “inactive”; and `COc1ccc(Cl)cc1C`, with “inactive”; and `Cc1ccc(OC(=O)CC(C)C)cc1`, with “inactive”. With `CCCCN1C(=O)c2ccccc2C1=O`, the Potency entry is “inactive”. Still for that read-out and setting: then `CC1(C)CC(N)CC(C)(C)N1`, with “inactive”. As for `CN(C)CCCN(C)C`, the cytotoxicity increase is -0.385% [at 6.97 µM]. For `N[C@H]1C(O)O[C@H](CO)[C@@H](O)[C@@H]1O` (some centres undefined), the Potency entry was “inactive”. Still for that read-out and setting: next, `Cc1ccc(S(=O)(=O)NC(=O)NN2CC3CCCC3C2)cc1` (centres undefined): “inactive”; `CCCCC(O)/C=C(C)/C=C/C=C/C(=O)N1CCCC1=O` (centres undefined): “inactive”; `CCN(CC)CC`: “inactive”. On to `Cc1cccc(N)n1`, for which the Potency result is “inactive”. On the same count and under the same terms, next, `O=C(O)Cc1ccccc1Oc1ccc(Cl)cc1Cl`: “inactive”; `C[n+]1ccccc1/C=N/O`: “inactive”. Still for that read-out and setting: next, `COc1cnc(NS(=O)(=O)c2ccc(N)cc2)nc1`: “inactive”; `COc1ccccc1N1CCN(CC(O)COc2cc(OC)c(OC)c(OC)c2)CC1` (centres undefined): “inactive”. On the same count and under the same terms, then `CCCCCCCCOCCC#N`, with “inactive”; and `C/C=C/C(=O)CCCC`, with “inactive”. As to `CC(=O)O[C@@H]1CC2C3CCc4cc(OC(=O)c5ccccc5)ccc4C3CCC2(C)[C@H]1OC(C)=O` (some centres undefined), the Potency result is “inactive”. Still for that read-out and setting: next, `CC(C)CC(=O)N[C@H](C(=O)N[C@H](C(=O)N[C@@H](CC(C)C)[C@@H](O)CC(=O)N[C@@H](C)C(=O)N[C@@H](CC(C)C)[C@@H](O)CC(=O)O)C(C)C)C(C)C` (Isovaleryl-VV[Sta]A[Sta]-OH): “inactive”; `Cc1cc(=O)oc2cc(O[C@@H]3SC[C@@H](O)[C@H](O)[C@H]3O)ccc12`: “inactive”. Same read-out and setting: then `CC(C)(Sc1cc(C(C)(C)C)c(O)c(C(C)(C)C)c1)Sc1cc(C(C)(C)C)c(O)c(C(C)(C)C)c1`, with “inactive”; and `CC(C)(C)C(=O)NCCCC(=O)O`, with “inactive”; and `Cc1nc2ccc(Cl)cc2[nH]1`, with “inactive”. As for `O=C(O)CCC(=O)Nc1ccc(S(=O)(=O)Nc2nccs2)cc1`, the Potency result is “inactive”. On the same count and under the same terms, then `COC(=O)c1ccc(NC(C)=O)cc1OC`, with “inactive”. `CCO[Si](CC(C)C)(OCC)OCC`: the Potency entry was “inactive”.

`Cc1ccc(O)c([N+](=O)[O-])c1`: the Potency entry is “inactive”. Same read-out and setting: then `CCC(C)SSC(C)CC` (centres undefined), with “inactive”.

A further test in a line: A CellTox Green Cytotoxicity Assay to monitor cytotoxicity in HepG2 cells - 0 hour (AID 1224882). Note: nearly all actives have a fitted effect of over 35% in size. Particulars: CellTox Green fluorescence; series mostly up to 76.8 µM. Summed up:
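Fluorescent DNA-binding dye, 600 HepG2 cells/well, 5 h preincubation then compound in DMSO; same plates read at 0–40 h, 37 C.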
Turning to `CCCC(=O)OC`, the Potency result was “inactive”.

Regarding `Cc1ccc2ccccc2n1`, the Potency result was “inactive”. On the same count and under the same terms, next, `CC/C=C\CCOC(=O)c1ccccc1`: “inactive”; `C=CCON/C(CCC)=C1\C(=O)CC(C)(C)C(C(=O)OC)=C1O`: “inactive”. On the same count and under the same terms, next, `CC(C)(C)c1ccc(N)cc1`: “inactive”; `CC/C=C\CCCCCCCCCCOC(C)=O`: “inactive”; `C[C@@H]1CCC[C@H](C)N1CCCC(O)(c1ccccc1)c1ccccn1` (some centres undefined): “inactive”.

With `c1cc2ccc3ccc4ccc5cccc6c(c1)c2c3c4c56`, the cytotoxicity is -21.2% [at 2.72 µM]. For the compound `CC(C)(C)C(=O)CCc1ccc(Cl)cc1`, the Potency result is “inactive”.

Consider `CCCCCCCC(=O)N(C)C`, for which the Potency entry was “inactive”. On the same count and under the same terms, then `COc1ccc(Cl)cc1C`, with “inactive”; and `Cc1ccc(OC(=O)CC(C)C)cc1`, with “inactive”.

As to `CCCCN1C(=O)c2ccccc2C1=O`, the Potency entry is “inactive”. Still for that read-out and setting: next, `CCCC(=O)C(CC)Sc1ccoc1C` (centres undefined): “inactive”; `CC1(C)CC(N)CC(C)(C)N1`: “inactive”. On to `CN(C)CCCN(C)C`, for which the cytotoxicity is -10.6% [at 6.97 µM]. With `N[C@H]1C(O)O[C@H](CO)[C@@H](O)[C@@H]1O` (some centres undefined), the Potency entry is “inactive”. Still for that read-out and setting: then `Cc1ccc(S(=O)(=O)NC(=O)NN2CC3CCCC3C2)cc1` (centres undefined), with “inactive”; and `CCCCC(O)/C=C(C)/C=C/C=C/C(=O)N1CCCC1=O` (centres undefined), with “inactive”; and `CCN(CC)CC`, with “inactive”. Consider `Cc1cccc(N)n1`, for which the Potency entry was “inactive”. Still for that read-out and setting: next, `O=C(O)Cc1ccccc1Oc1ccc(Cl)cc1Cl`: “inactive”; `C[n+]1ccccc1/C=N/O`: “inactive”; `COc1cnc(NS(=O)(=O)c2ccc(N)cc2)nc1`: “inactive”. Same read-out and setting: then `COc1ccccc1N1CCN(CC(O)COc2cc(OC)c(OC)c(OC)c2)CC1` (centres undefined), with “inactive”; and `CCCCCCCCOCCC#N`, with “inactive”.

Turning to `C/C=C/C(=O)CCCC`, the Potency result is “inactive”. With `CC(=O)O[C@@H]1CC2C3CCc4cc(OC(=O)c5ccccc5)ccc4C3CCC2(C)[C@H]1OC(C)=O` (some centres undefined), the Potency result is “inactive”. As for `CC(C)CC(=O)N[C@H](C(=O)N[C@H](C(=O)N[C@@H](CC(C)C)[C@@H](O)CC(=O)N[C@@H](C)C(=O)N[C@@H](CC(C)C)[C@@H](O)CC(=O)O)C(C)C)C(C)C` (Isovaleryl-VV[Sta]A[Sta]-OH), the Potency entry was “inactive”. The same measure, in the same setting: next, `Cc1cc(=O)oc2cc(O[C@@H]3SC[C@@H](O)[C@H](O)[C@H]3O)ccc12`: “inactive”; `CC(C)(Sc1cc(C(C)(C)C)c(O)c(C(C)(C)C)c1)Sc1cc(C(C)(C)C)c(O)c(C(C)(C)C)c1`: “inactive”. As for `CC(C)(C)C(=O)NCCCC(=O)O`, the Potency result was “inactive”. On the same count and under the same terms, next, `Cc1nc2ccc(Cl)cc2[nH]1`: “inactive”.

Take `O=C(O)CCC(=O)Nc1ccc(S(=O)(=O)Nc2nccs2)cc1`: the Potency entry is “inactive”. On the same count and under the same terms, then `COC(=O)c1ccc(NC(C)=O)cc1OC`, with “inactive”. Same read-out and setting: then `CCO[Si](CC(C)C)(OCC)OCC`, with “inactive”; and `Cc1ccc(O)c([N+](=O)[O-])c1`, with “inactive”. Regarding `CCC(C)SSC(C)CC` (centres undefined), the Potency entry is “inactive”.
